Each structure is given as a SMILES string. Values joined by “and” are separate entries in the source; they are usually repeats but may differ in a detail not shown here. Identical values can stand only once. Results filed as inconclusive are left out. Active and inactive are the calls of the source. The calls were made as follows, unless noted: active = hit-call score of the fitted dose curve at least 0.9, where 1 is the maximum; inactive = score below 0.9.

Assay [1] is described as follows: BSK_SAg_PBMCCytotoxicity: PBMC Cytotoxicity Assessment in the BioMAP Diversity Plus: SAg Assay (AID 2283093).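 Also: PBMC viability measured as Alamar Blue reduction fluorescence at 546/580 nm; fitted both ways against DMSO so a hit may be loss or gain of signal.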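 As to AC50: PBMC superantigen activated with SEB plus TSST-1 one hour after compound addition.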 Particulars: primary human HUVEC with PBMC. Summed up:
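Alamar Blue reduction (6 h, 546/580 nm) reports PBMC cytotoxicity after 90 h superantigen activation (SEB, TSST-1; 20 ng/mL final each) with 1 h compound pre-treatment. Gain or loss of signal fitted versus DMSO.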

Read-out in assay [2]: Interleukin-8 (IL8), CXCL8 (gene 3576)
The assay can be described thus: BSK_SAg_IL8: BioMAP Diversity Plus: SAg Assay for Interleukin-8 (IL8) Biomarker Activity (AID 2283094). Particulars: primary human HUVEC with PBMC; actives raise or lower the signal. A digest of the protocol: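 Chemicals were dosed onto a human endothelial–PBMC co-culture, and IL-8 was quantified by ELISA after 24 h. Both increases and decreases were fitted relative to DMSO.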

Assay [3] is described as follows: BSK_SAg_Proliferation: Cell Proliferation Assessment in the BioMAP Diversity Plus: SAg Assay (AID 2283095).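 Also: relative cell number as total protein by SRB absorbance in sub-confluent culture.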 The settings on record: primary human HUVEC with PBMC. Summed up: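 Absorbance of sulforhodamine B at 560 nm reports total protein in a human vascular endothelial/PBMC co-culture after 96 h chemical exposure. Gain or loss of signal is fitted in both directions against DMSO.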

The nature of assay [4]: BSK_SAg_SRB: Viability Assessment in the BioMAP Diversity Plus: SAg Assay (AID 2283096).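 Also: cells read one day after compound addition; hits may be either gain or loss of signal compared with DMSO.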 The settings on record: primary human HUVEC with PBMC. A digest of the protocol: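 This overt-cytotoxicity endpoint quantifies protein in human endothelial/PBMC co-cultures at 24 h using SRB absorbance (560 nm) after trichloroacetic acid fixation. Values reflect signal change from the DMSO negative control, fitted bidirectionally.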

The target of assay [5] is human CYP1A1, CYP1A1 (gene 1543) (UniProt P04798). Description: NVS_ADME_hCYP1A1: NovaScreen (NVS) CYP450-related Enzyme Activity (ADME) Assay for human CYP1A1 (AID 2283100; active = hit-call score of the fitted dose curve at least 0.9, where 1 is the maximum). Summed up: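 Read-out: fluorescence intensity from enzymatic turnover of substrate by recombinant CYP1A1, loss of signal indicating inhibition. Incubation 1 h post-dose. Primary single-point 10 uM in duplicate; actives rerun singly with top concentration 20 uM.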

Assay [6] has as its target human CYP2B6, CYP2B6 (gene 1555) (UniProt P20813). The assay can be described thus: NVS_ADME_hCYP2B6: NovaScreen (NVS) CYP450-related Enzyme Activity (ADME) Assay for human CYP2B6 (AID 2283101; active = hit-call score of the fitted dose curve at least 0.9, where 1 is the maximum). The procedure: NVS_ADME_hCYP2B6 is a biochemical, single-readout assay that uses extracted gene-proteins in a cell-free assay. Measurements were taken 1 hour after chemical dosing in a 96-well plate.NVS_ADME_hCYP2B6 is one of one assay component(s) measured or calculated from the NVS_ADME_hCYP2B6 assay. It is designed to make measurements of enzyme activity, a form of enzyme reporter, as detected with fluorescence intensity signals by Fluorescence technology.Data from the assay component NVS_ADME_hCYP2B6 was analyzed into 1 assay endpoint. This assay endpoint, NVS_ADME_hCYP2B6, was analyzed in the positive analysis fitting direction relative to Acetonitrile as the negative control and baseline of activity. Using a type of enzyme reporter, loss-of-signal activity can be used to understand changes in the enzymatic activity as they relate to the gene CYP2B6. Furthermore, this assay endpoint can be referred to as a primary readout, because this assay has produced multiple assay endpoints where this one serves a enzymatic activity function. To generalize the intended target to other relatable targets, this assay endpoint is annotated to the cyp intended target family, where the subfamily is xenobiotic metabolism.
Binding assays used specific radioligands (tritiated, iodinated) with non-radioactive competitive displacement ligands in agonist or antagonist protocols (as indicated) and various reference compounds and inhibitors to titrate specific binding to receptors and transporters. Most enzyme assays (CYPs, kinases, phosphatases, proteases, HDACs) used recombinant protein and specific substrates (fluorescence mostly, some colorimetric and radioactive) and inhibitors, followed by a biochemical separation of substrate and product. All assays for the biochemical HTS were initially run in duplicate at a single concentration (10 uM for CYP450 assays and 25 uM for all others). […] Each assay was run with positive and negative controls, and concurrent controls on every plate. The follow-up (secondary) screen tested active chemical-pairs in concentration series, as well as a few additional assays not tested in the primary screen, some selected negative inactives, and several cases re-run in the concentration series for confirmatory purposes.

For assay [7], the target named is human CYP1A2, CYP1A2 (gene 1544) (UniProt P05177). The assay can be described thus: NVS_ADME_hCYP1A2: NovaScreen (NVS) CYP450-related Enzyme Activity (ADME) Assay for human CYP1A2 (AID 2283102; active = hit-call score of the fitted dose curve at least 0.9, where 1 is the maximum;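 as to AC50: potency for inhibition since loss of fluorescence marks reduced CYP1A2 activity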). A digest of the protocol:
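Fluorescence-intensity enzyme activity read-out, taken 0.5 h post-dosing, using insect-cell-derived recombinant CYP1A2 and specific fluorescent substrate. Acetonitrile served as negative control/baseline. Single-concentration duplicate screen at 10 uM, then concentration-response follow-up.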

Assay [8] has as its target human CYP2D6, CYP2D6 (gene 1565) (UniProt P10635). The assay can be described thus: NVS_ADME_hCYP2D6: NovaScreen (NVS) CYP450-related Enzyme Activity (ADME) Assay for human CYP2D6 (AID 2283107; active = hit-call score of the fitted dose curve at least 0.9, where 1 is the maximum). Summed up: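 Fluorescence intensity read 1 h post-dosing; insect-cell-expressed recombinant protein with fluorogenic substrate, no cells. Activity is scored as signal loss relative to acetonitrile baseline, first at a single 10 uM concentration in duplicate, then as concentration series for confirmed actives.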

The target of assay [9] is human CYP2A6, CYP2A6 (gene 1548) (UniProt P11509). Description: NVS_ADME_hCYP2A6: NovaScreen (NVS) CYP450-related Enzyme Activity (ADME) Assay for human CYP2A6 (AID 2283099; active = hit-call score of the fitted dose curve at least 0.9, where 1 is the maximum). A digest of the protocol: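 Insect-cell-expressed human CYP2A6 enzyme activity measured by fluorescence intensity 0.5 hour post-dosing. Compounds screened at 10 uM in duplicate, then hits tested singly in concentration series (max 20 uM); acetonitrile baseline.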
Sequence of human CYP2A6, CYP2A6 (gene 1548) (P11509 whole entry, looked up): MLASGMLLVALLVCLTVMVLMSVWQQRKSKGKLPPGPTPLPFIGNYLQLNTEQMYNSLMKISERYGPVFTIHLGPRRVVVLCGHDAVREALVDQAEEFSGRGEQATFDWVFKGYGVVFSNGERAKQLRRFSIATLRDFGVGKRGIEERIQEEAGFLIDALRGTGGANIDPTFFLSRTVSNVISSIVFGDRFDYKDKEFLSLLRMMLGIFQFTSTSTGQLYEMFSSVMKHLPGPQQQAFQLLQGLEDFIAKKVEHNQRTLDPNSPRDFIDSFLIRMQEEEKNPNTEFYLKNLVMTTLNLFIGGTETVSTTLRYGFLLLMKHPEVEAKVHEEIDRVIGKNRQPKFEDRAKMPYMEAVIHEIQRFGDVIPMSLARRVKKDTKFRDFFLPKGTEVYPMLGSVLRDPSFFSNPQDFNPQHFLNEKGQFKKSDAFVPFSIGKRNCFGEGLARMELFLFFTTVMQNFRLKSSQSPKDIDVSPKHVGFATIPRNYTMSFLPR

Sequence of human CYP2D6, CYP2D6 (gene 1565) (P10635 whole entry, looked up): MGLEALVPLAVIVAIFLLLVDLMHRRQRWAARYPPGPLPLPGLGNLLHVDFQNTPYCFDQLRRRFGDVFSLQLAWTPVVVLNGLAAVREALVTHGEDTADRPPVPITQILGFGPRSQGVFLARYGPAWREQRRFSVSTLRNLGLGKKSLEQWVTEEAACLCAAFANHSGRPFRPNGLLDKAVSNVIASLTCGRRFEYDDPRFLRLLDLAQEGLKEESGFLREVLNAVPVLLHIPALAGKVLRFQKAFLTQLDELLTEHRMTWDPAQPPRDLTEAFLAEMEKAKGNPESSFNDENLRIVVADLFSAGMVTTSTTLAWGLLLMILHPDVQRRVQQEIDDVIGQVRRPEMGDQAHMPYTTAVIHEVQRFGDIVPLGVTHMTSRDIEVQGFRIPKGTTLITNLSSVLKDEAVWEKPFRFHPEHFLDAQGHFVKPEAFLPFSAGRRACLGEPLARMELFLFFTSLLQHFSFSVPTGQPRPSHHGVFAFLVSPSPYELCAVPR
Sequence of human CYP1A2, CYP1A2 (gene 1544) (P05177 whole entry, looked up): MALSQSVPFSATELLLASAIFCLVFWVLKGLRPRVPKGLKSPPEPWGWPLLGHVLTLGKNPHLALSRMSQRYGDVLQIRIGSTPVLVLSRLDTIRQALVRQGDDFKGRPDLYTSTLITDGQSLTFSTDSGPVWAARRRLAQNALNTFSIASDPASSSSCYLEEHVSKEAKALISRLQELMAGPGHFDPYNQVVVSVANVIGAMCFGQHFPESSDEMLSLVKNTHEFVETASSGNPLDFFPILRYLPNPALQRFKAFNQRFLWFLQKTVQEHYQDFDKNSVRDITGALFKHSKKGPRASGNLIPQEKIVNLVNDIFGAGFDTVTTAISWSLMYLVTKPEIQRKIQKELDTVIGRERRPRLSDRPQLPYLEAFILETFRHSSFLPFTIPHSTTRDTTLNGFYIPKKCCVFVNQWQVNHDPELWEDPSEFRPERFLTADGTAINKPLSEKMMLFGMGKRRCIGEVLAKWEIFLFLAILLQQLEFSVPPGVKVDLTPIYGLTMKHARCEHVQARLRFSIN
Sequence of human CYP1A1, CYP1A1 (gene 1543) (P04798 whole entry, looked up): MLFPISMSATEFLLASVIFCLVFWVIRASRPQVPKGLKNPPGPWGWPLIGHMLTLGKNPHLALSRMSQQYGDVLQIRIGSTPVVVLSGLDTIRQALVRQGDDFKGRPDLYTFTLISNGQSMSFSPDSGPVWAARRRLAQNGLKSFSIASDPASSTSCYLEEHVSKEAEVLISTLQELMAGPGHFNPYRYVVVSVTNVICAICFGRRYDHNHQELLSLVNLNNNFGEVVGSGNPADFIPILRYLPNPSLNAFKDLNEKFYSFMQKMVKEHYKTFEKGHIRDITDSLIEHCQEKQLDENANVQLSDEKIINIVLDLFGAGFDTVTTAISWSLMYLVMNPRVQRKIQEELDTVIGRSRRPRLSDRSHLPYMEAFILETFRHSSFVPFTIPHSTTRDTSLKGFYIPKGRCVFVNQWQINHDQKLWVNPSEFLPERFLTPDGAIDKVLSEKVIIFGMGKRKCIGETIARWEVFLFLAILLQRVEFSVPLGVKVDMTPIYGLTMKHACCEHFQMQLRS
Sequence of human CYP2B6, CYP2B6 (gene 1555) (P20813 whole entry, looked up): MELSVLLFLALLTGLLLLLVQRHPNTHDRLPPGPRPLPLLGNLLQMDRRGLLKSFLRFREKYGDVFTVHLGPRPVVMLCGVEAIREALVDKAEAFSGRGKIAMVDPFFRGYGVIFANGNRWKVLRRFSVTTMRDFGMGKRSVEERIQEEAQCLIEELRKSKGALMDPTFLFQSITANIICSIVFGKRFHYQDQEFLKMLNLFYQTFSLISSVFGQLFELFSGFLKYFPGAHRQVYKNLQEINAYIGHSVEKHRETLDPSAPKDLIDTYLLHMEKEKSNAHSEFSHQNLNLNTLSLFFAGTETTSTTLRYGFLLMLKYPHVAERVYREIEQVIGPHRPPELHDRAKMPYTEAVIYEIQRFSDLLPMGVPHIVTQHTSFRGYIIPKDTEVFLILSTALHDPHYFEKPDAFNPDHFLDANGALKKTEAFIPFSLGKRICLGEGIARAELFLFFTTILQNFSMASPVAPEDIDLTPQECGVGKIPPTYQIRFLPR

With `CCCCOCCOCCOCc1cc2c(cc1CCC)OCO2`, the AC50 in [1] is 15.9 µM (active); in [5] it was 5.97 µM (active); in assay [6], 10 µM (active); in assay [7] it was 1.53 µM (active); in [8] it was 3.87 µM (active). Further, the result in [2], in [3] and in [4] was inactive.
Take `CCN(CC)C(=O)c1cccc(C)c1`: the outcome in assay [1], in assay [2] and in assay [3] was inactive. Also, the AC50 in [4] is 13.9 µM (active).
Regarding `CCC(C)OC(=O)N1CCCCC1CCO` (configuration not stated), the outcome in assay [1], in [2], in [3] and in [4] was inactive.
For the compound `COc1c(Cl)ccc(Cl)c1C(=O)O`, the outcome in assay [1], in assay [2], in assay [3] and in assay [4] was inactive.
For the compound `N#CSCSc1nc2ccccc2s1`, the AC50 is 909 nM (active) and 2.23 µM (active) in assay [1]; 5.44 µM (active) and 10.9 µM (active) in [2]; 783 nM (active) and 1.76 µM (active) in [3]; 18.2 µM (active) and 10.5 µM (active) in assay [4]; 3.06 µM (active) in assay [9]; 1.87 µM (active) in assay [6]. The AC50 in assay [7] was 3.44 µM (active); in [8], 1.99 µM (active) and 1.9 µM (active).
On to `CCCCCCC(C)OC(=O)COc1nc(F)c(Cl)c(N)c1Cl` (configuration not stated), for which the AC50 is 12.3 µM (active) in assay [1], 29.1 µM (active) in assay [2], 9.53 µM (active) in [3] and 34.9 µM (active) in assay [4]. Further, the result in assay [7] was inactive.
As to `CCCCC(CC)CN1C(=O)C2C3C=CC(C3)C2C1=O` (configuration not stated), the AC50 in assay [1] was 15.3 µM (active); in [3], 32.7 µM (active); in assay [4] it was 20 µM (active); in [7], 5.57 µM (active). Moreover, the result in assay [2] was inactive.
Turning to `CCCCC(CC)COC(=O)c1ccccc1C(=O)O` (configuration not stated), the outcome in assay [1], in assay [2], in assay [3] and in [4] was inactive.
As for `CCOC(=O)c1ccc(O)cc1`, the outcome in assay [1], in [2], in assay [3] and in assay [4] was inactive.
As for `C[C@]12C[C@H](O)[C@H]3[C@@H](CCC4=CC(=O)CC[C@@]43C)[C@@H]1CC[C@@H]2C(=O)CO`, the result in [1], in assay [2], in assay [3] and in [4] was inactive.
`Oc1ccc(C(c2ccc(O)cc2)C(Cl)(Cl)Cl)cc1`: the AC50 was 20 µM (active) in [1]; 14.2 µM (active) in assay [2]; 24.1 µM (active) in assay [3]; 32.3 µM (active) in [4]; 10 µM (active) in [5].
In the case of `COC(=O)c1ccccc1S(=O)(=O)NC(=O)Nc1nc(OC(F)F)cc(OC(F)F)n1`, the result in assay [1], in assay [2], in assay [3] and in [4] was inactive. Also, the AC50 in assay [7] was 5.43 µM (active).
On to `CCCN(CCC)c1c([N+](=O)[O-])cc(C(F)(F)F)c(N)c1[N+](=O)[O-]`, for which the AC50 in [1] is 15 µM (active); in assay [2], 20 µM (active); in assay [3], 21 µM (active); in [4], 14.7 µM (active); in assay [7] it was 6.02 µM (active).
Take `CC(C)CCCCCCc1ccc(O)cc1`: the AC50 in [1] was 6.38 µM (active); in assay [2], 6.55 µM (active); in assay [3] it was 5.59 µM (active); in [4] it was 13.1 µM (active); in assay [5], 10.7 µM (active).
Turning to `O=C(O)c1ccccc1`, the outcome in [1], in assay [2], in [3], in assay [4] and in assay [9] was inactive.
As to `C#CCOC(=O)[C@@H](C)Oc1ccc(Oc2ncc(Cl)cc2F)cc1`, the result in [1], in [2], in assay [3] and in [4] was inactive. Moreover, the AC50 in assay [5] is 2.24 µM (active); in assay [6], 0.777 µM (active); in assay [7], 1.64 µM (active).

The AC50 is the midpoint of the concentration-response curve, whichever way the signal moves.

The values above are taken from PubChem BioAssay (EPA / NIEHS).
